Experiment [1] deals with T1, 3-phosphoinositide-dependent protein kinase 1 (Homo sapiens) (UniProt O15530).
T1 sequence (whole entry): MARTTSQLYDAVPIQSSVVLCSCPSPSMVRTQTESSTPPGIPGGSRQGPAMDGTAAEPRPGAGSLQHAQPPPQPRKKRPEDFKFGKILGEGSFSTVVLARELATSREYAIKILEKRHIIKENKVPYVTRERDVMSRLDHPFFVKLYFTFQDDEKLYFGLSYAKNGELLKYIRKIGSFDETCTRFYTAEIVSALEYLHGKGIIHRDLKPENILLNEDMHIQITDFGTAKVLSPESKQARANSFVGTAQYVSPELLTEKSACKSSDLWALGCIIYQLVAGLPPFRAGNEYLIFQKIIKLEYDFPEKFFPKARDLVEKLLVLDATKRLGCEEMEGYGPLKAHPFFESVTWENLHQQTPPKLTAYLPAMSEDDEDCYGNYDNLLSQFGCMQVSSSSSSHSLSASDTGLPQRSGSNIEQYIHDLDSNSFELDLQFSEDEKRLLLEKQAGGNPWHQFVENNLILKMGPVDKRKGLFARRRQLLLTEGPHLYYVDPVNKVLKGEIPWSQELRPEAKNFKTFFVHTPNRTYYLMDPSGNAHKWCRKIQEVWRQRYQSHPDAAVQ
As to conditions: at 0.1 µM.

For experiment [2], the target named is cAMP-dependent protein kinase catalytic subunit alpha (Homo sapiens) (UniProt P17612). As to conditions: at 0.1 µM.
The target is the same in experiment [3]. As to conditions: at 1 µM.
Experiment [4] addresses Protein kinase C alpha type (Homo sapiens) (UniProt P17252). The following applies: at 0.1 µM.
Experiment [5] has the same target. As to conditions: at 1 µM.
Experiment [6] has as its target Protein kinase C beta type (Homo sapiens) (UniProt P05771). The following applies: at 0.1 µM.
The target is the same in experiment [7]. The following applies: at 1 µM.
The target in experiment [8] is Protein kinase C eta type (Homo sapiens) (UniProt P24723). As to conditions: at 0.1 µM.
The target is the same in experiment [9]. As to conditions: at 1 µM.
The target of experiment [10] is Protein kinase C gamma type (Homo sapiens) (UniProt P05129). The following applies: at 0.1 µM.
The target is the same in experiment [11]. The following applies: at 1 µM.
Experiment [12] deals with T2, Protein kinase C iota type (Homo sapiens) (UniProt P41743).
T2 sequence (whole entry): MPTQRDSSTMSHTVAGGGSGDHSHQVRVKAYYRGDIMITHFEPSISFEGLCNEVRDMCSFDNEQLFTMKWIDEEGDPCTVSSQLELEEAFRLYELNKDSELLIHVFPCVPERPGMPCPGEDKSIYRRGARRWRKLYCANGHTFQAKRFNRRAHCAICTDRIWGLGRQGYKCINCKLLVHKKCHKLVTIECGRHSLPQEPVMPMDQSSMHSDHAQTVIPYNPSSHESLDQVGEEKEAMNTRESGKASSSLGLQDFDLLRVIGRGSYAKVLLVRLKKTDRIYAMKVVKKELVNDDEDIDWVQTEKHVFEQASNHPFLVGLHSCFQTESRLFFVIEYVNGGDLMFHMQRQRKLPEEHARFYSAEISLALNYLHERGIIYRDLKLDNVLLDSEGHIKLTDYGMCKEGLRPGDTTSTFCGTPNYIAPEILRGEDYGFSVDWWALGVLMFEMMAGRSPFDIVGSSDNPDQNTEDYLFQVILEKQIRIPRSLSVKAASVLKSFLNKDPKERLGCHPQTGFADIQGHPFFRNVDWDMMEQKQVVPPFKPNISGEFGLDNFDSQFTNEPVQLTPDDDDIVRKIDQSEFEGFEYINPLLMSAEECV
As to conditions: at 0.1 µM.

Experiment [13] addresses T2, Protein kinase C iota type (Homo sapiens). As to conditions: at 1 µM.
In experiment [14] the target is Protein kinase C theta type (Homo sapiens) (UniProt Q04759). As to conditions: at 0.1 µM.
Experiment [15] has the same target. The following applies: at 1 µM.
Experiment [16] addresses Protein kinase C beta type (Homo sapiens) (UniProt P05771). As to conditions: at 0.1 µM. This is another data set of the same source.
Experiment [17] shares this target. The following applies: at 1 µM. This is another data set of the same source.
For experiment [18], the target named is T3, Serine/threonine-protein kinase D1 (Homo sapiens) (UniProt Q15139).
T3 sequence (whole entry): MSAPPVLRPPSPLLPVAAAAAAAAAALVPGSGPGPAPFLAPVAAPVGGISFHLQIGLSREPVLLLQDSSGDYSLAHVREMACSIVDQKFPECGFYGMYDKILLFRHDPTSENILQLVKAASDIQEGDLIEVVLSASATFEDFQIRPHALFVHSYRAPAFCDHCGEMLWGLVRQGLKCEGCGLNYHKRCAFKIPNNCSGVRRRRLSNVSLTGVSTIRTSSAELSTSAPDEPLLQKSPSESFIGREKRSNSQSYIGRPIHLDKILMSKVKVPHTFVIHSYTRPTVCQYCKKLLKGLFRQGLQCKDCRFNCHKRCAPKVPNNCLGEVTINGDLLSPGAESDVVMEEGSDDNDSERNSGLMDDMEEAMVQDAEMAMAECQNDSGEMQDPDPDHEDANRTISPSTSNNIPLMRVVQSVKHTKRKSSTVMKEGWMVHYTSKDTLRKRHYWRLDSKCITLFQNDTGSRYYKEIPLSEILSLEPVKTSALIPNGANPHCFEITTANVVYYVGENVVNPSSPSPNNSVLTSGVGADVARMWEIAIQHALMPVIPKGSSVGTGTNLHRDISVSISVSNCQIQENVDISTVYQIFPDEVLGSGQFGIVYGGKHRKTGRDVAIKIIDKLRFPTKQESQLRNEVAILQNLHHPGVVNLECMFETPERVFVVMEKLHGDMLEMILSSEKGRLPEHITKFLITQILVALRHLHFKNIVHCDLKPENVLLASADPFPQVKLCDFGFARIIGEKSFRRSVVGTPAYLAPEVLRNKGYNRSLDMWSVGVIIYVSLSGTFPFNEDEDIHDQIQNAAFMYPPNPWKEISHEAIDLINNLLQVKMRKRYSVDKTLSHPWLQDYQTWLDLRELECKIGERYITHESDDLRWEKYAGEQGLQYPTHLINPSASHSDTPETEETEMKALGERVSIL
As to conditions: at 0.1 µM.

Experiment [19] addresses T3, Serine/threonine-protein kinase D1 (Homo sapiens). As to conditions: at 1 µM.
Experiment [20] addresses T4, Serine/threonine-protein kinase D2 (Homo sapiens) (UniProt Q9BZL6).
T4 sequence (whole entry): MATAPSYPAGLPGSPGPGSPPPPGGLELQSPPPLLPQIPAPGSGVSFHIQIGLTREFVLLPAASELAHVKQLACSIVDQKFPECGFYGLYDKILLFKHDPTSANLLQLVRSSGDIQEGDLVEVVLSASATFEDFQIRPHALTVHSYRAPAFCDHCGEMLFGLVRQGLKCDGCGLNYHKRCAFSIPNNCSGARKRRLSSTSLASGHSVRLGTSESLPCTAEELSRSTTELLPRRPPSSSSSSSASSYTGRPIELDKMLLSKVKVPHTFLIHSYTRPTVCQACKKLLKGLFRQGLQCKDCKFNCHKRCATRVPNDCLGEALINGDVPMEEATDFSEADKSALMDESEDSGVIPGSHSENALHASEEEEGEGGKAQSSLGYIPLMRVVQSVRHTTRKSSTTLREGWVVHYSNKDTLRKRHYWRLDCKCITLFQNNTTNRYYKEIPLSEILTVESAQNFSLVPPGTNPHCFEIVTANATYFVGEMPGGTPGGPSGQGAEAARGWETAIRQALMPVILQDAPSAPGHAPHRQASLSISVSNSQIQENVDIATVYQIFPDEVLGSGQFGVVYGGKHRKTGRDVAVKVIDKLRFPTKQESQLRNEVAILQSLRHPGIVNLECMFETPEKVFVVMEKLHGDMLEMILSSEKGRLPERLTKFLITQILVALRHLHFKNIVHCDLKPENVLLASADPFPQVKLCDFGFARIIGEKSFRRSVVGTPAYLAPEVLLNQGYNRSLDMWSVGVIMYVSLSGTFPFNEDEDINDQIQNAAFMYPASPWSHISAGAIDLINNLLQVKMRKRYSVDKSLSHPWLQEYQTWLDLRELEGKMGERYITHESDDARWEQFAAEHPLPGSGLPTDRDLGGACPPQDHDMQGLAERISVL
The following applies: at 0.1 µM.

Sequence of Protein kinase C eta type (Homo sapiens) (P24723 whole entry): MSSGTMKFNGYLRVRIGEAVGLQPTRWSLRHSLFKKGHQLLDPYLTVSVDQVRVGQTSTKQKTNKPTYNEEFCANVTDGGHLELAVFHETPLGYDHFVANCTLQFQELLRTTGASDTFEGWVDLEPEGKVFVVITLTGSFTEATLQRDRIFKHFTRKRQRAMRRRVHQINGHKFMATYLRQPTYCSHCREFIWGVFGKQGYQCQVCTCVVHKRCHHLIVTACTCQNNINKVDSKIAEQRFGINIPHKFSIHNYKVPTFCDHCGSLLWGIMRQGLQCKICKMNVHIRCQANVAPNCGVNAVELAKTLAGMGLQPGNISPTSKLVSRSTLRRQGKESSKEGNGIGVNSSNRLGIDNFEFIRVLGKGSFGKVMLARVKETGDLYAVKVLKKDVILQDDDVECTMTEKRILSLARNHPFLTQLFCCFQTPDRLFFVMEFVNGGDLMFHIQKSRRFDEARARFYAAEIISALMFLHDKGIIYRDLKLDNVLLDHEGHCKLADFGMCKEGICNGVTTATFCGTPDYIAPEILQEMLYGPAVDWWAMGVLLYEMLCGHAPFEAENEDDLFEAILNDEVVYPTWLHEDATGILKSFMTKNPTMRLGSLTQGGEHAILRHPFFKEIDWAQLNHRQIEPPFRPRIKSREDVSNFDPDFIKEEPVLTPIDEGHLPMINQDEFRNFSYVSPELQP
Sequence of Protein kinase C beta type (Homo sapiens) (P05771 2-671 limits assumed): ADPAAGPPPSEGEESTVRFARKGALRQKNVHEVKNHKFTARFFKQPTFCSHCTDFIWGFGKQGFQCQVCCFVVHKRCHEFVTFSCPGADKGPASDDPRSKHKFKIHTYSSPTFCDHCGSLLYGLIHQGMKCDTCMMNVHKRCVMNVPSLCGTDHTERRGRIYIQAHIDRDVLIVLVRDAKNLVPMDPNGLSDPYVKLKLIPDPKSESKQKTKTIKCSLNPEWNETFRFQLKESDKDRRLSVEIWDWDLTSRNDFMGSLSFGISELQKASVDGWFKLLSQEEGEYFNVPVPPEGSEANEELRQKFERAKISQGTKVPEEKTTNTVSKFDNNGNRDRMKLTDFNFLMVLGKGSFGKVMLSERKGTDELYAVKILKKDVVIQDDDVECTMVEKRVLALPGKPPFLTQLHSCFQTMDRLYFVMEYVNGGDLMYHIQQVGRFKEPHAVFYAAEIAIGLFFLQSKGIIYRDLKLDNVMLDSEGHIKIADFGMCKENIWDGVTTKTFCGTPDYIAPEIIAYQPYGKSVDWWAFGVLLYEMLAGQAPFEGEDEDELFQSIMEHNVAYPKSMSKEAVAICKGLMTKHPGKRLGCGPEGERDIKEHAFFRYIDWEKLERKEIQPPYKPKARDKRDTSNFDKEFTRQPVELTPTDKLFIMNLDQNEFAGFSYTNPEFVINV
Sequence of Protein kinase C theta type (Homo sapiens) (Q04759 whole entry, looked up): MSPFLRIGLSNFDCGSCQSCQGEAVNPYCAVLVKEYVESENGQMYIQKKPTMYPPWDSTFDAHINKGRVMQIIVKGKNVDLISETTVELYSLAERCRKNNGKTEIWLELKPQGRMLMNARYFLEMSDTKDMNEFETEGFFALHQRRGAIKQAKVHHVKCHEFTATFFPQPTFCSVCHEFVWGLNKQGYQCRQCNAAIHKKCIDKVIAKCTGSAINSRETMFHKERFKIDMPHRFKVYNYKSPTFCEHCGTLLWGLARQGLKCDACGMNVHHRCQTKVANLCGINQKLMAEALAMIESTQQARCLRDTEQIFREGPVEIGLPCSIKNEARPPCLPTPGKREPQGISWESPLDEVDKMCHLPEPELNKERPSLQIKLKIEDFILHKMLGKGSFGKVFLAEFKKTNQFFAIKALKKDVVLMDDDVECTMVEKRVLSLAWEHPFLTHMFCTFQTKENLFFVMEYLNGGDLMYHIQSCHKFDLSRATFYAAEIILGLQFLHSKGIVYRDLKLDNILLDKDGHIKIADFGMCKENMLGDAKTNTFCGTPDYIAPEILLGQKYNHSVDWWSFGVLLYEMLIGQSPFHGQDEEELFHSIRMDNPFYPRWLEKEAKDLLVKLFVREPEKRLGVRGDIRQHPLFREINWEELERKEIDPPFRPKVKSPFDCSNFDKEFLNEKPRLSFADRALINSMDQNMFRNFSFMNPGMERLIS

As to `FC(F)(F)c1ccc(-c2nn3ncccc3c2-c2ccnc(Nc3ccc4c(c3)OCCO4)n2)cc1`, the inhibition was 1.11% in [1]; 6.1% in experiment [2]; 6.96% in experiment [3]; 0.99% in experiment [4]; 1.28% in [5]; 8.14% in experiment [6]. Moreover, the inhibition came out at 11.9% in experiment [7]; 1.27% in experiment [8]; 6.69% in experiment [9]; 5.17% in [10]; 5.47% in experiment [11]; 6.58% in experiment [12]. Besides, the inhibition in [13] stood at 3.53%; in [14] it was 2.52%; in [15] it was 5.32%; in experiment [16] it was 5.29%; in experiment [17], 6.33%; in [18], 2.27%. Also, the inhibition was -1.71% in experiment [19] and 0.7% in experiment [20].
For `COc1cccc(-n2ncc3c(N/N=C/c4ccc(C)cc4)ncnc32)c1`, the inhibition was determined as 0.64% in [1]; 3.22% in [2]; 2.93% in [3]; 0.52% in experiment [4]; 1.66% in [5]; 0.67% in experiment [6]. For the same compound, the inhibition in experiment [7] is 1.01%; in [8], 5.56%; in experiment [9], 4.73%; in experiment [10] it was 2.06%; in experiment [11], -9.04%; in experiment [12], 1.65%. In addition, the inhibition came out at 1.86% in experiment [13]; 3.03% in [14]; 4.16% in experiment [15]; 1.4% in experiment [16]; 2.79% in experiment [17]; 6.31% in experiment [18]. Further, the inhibition was 10.7% in experiment [19] and 6.6% in [20].
As for `CN(C)C(=O)O[C@H]1CN[C@H](C#Cc2cc3ncnc(Nc4ccc(OCc5cccc(F)c5)c(Cl)c4)c3s2)C1`, the inhibition was 1.92% in experiment [1]; 2.32% in [2]; 4.73% in experiment [3]; 0.57% in [4]; -0.37% in experiment [5]; -1.06% in [6]. In addition, the inhibition in experiment [7] is 0.39%; in experiment [8] it was 1.05%; in [9] it was 1.68%; in experiment [10], 3.2%; in [11], 0.1%; in experiment [12], 0.58%. The inhibition came out at 1.07% in [13]; 1.43% in [14]; 0.06% in experiment [15]; 1.29% in [16]; 1.12% in [17]; 2.38% in [18]. For the same compound, the inhibition in experiment [19] was 2.68%; in experiment [20], 2.3%.
With `NS(=O)(=O)c1ccc(N/N=C2\C(=O)Nc3ccc(Cl)cc32)cc1`, the inhibition in experiment [1] came out at 2.36%; in [2] it was 3.49%; in experiment [3], 4.12%; in experiment [4], 0.69%; in experiment [5], 1.45%; in [6], 1.35%. Also, the inhibition in experiment [7] is 2.75%; in [8], 4.13%; in experiment [9], 4.71%; in experiment [10], -1.84%; in experiment [11] it was 4.85%; in [12] it was 1.02%. For the same compound, the inhibition in [13] worked out at 0.75%; in experiment [14], 2.29%; in experiment [15] it was 4.86%; in experiment [16] it was 0.92%; in [17], 1.29%; in experiment [18] it was 2.46%. Also, the inhibition in experiment [19] is 7.47%; in [20], 3.87%.
